# In PubChem BioAssay AID1159580 (chemical genetic matrix, 2015):
# The whole screen tested about 5,500 compounds, of which about 2,000 (36%) were called active. About 18% were inconclusive and are not listed. The list shows a part of the results. Values without a mark were called inactive. No stated cut-off is given here; in the data, active means normalized growth mostly below about 0.91 (no sharp cut-off); inconclusive means no clear call, values can overlap the other calls; inactive means mostly above about 0.92.
# Assay: chemical genetic growth profiling, strain panel (AID 1159580);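 further: tested at 20 µM; growth read once vehicle control cultures reached saturation at 30 °C; 1 = growth at the plate median or of vehicle wells; lower values mean less growth of the strain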
# Settings: S. cerevisiae deletion strains, growth OD
# [1] = locus YAL013W, strain DEP1, hits give low values
# [2] = locus YDR150W, strain NUM1, hits give low values
# [3] = locus YGR078C, strain PAC10, hits give low values
# [4] = locus YJR075W, strain HOC1, hits give low values
# [5] = locus YNL153C, strain GIM3, hits give low values
# [6] = locus YPL055C, strain LGE1, hits give low values
# [7] = locus YPL241C, strain CIN2, hits give low values
# [8] = locus YDL101C, strain DUN1, hits give low values
# [9] = locus YHR030C, strain SLT2, hits give low values
smiles,measurement,setting,value
CCCN(CCC)C1CCc2cccc(O)c2C1 (stereo unspecified),normalized growth,[1],1
same,normalized growth,"locus YAL040C, strain CLN3, hits give low values",0.984
same,normalized growth,"locus YCL061C, strain MRC1 (second series), hits give low values",1
same,normalized growth,[2],0.998
same,normalized growth,"locus YDR363W, strain ESC2, hits give low values",1.01
same,normalized growth,"locus YER002W, strain NOP16, hits give low values",1
same,normalized growth,[3],1.01
same,normalized growth,[4],0.995
same,normalized growth,"locus YNL128W, strain TEP1, hits give low values",1
same,normalized growth,[5],1.1
same,normalized growth,"locus YNL175C, strain NOP13, hits give low values",1.01
same,normalized growth,"locus YNL197C, strain WHI3, hits give low values",1.01
same,normalized growth,"locus YNL224C, strain SQS1, hits give low values",1.02
same,normalized growth,"locus YOR083W, strain WHI5 (second series), hits give low values",1.01
same,normalized growth,[6],1
same,normalized growth,[7],1
Cc1onc(-c2ccccc2)c1NC(=O)Nc1c(Cl)cccc1Cl,normalized growth,[1],0.995
same,normalized growth,"locus YBR229C, strain ROT2, hits give low values",0.983
same,normalized growth,"locus YCL061C, strain MRC1, hits give low values",0.963
same,normalized growth,[8],0.988
same,normalized growth,"locus YDL134C, strain PPH21, hits give low values",0.996
same,normalized growth,[2],0.973
same,normalized growth,"locus YEL061C, strain CIN8, hits give low values",0.991
same,normalized growth,[3],1
same,normalized growth,"locus YGR229C, strain SMI1, hits give low values",0.996
same,normalized growth,[9],0.811
same,normalized growth,"locus YHR087W, strain rtc3, hits give low values",0.975
same,normalized growth,"locus YJR043C, strain POL32, hits give low values",0.969
same,normalized growth,[4],0.975
same,normalized growth,"locus YKL190W, strain CNB1, hits give low values",1
same,normalized growth,"locus YLR039C, strain RIC1, hits give low values",0.668 (active)
same,normalized growth,"locus YLR058C, strain SHM2 (second series), hits give low values",0.988
same,normalized growth,"locus YLR085C, strain ARP6, hits give low values",0.946
same,normalized growth,"locus YLR262C, strain YPT6, hits give low values",0.572 (active)
same,normalized growth,"locus YML094W, strain GIM5, hits give low values",0.949
same,normalized growth,"locus YMR219W, strain ESC1, hits give low values",0.991
same,normalized growth,"locus YMR263W, strain SAP30, hits give low values",0.999
same,normalized growth,[5],1.01
same,normalized growth,"locus YNL298W, strain CLA4 (second series), hits give low values",0.974
same,normalized growth,"locus YNL322C, strain KRE1, hits give low values",0.976
same,normalized growth,"locus YNR030W, strain Alg12, hits give low values",0.983
same,normalized growth,"locus YOL006C, strain TOP1, hits give low values",0.803
same,normalized growth,[6],0.997
same,normalized growth,[7],0.941
same,normalized growth,"locus YPR135W, strain CTF4, hits give low values",0.933
Cc1onc(-c2c(F)cccc2Cl)c1C(=O)NNc1cc(Cl)cc(Cl)c1,normalized growth,"locus YAR019C, strain CDC15, hits give low values",0.987
same,normalized growth,"locus YBL105C, strain PKC1, hits give low values",0.984
same,normalized growth,"locus YBR135W, strain CKS1, hits give low values",0.987
same,normalized growth,"locus YBR136W, strain MEC1, hits give low values",0.985
same,normalized growth,"locus YBR160W, strain CDC28, hits give low values",0.976
same,normalized growth,"locus YDL017W, strain CDC7, hits give low values",0.989
same,normalized growth,"locus YDL028C, strain MPS1, hits give low values",0.986
same,normalized growth,[8],0.987
same,normalized growth,"locus YDL108W, strain KIN28, hits give low values",0.976
same,normalized growth,"locus YDL132W, strain cdc53, hits give low values",0.989
same,normalized growth,"locus YDL214C, strain PRR2, hits give low values",0.902
same,normalized growth,"locus YDR052C, strain DBF4, hits give low values",0.99
same,normalized growth,"locus YDR054C, strain cdc34, hits give low values",0.982
same,normalized growth,"locus YDR226W, strain ADK1, hits give low values",0.991
same,normalized growth,"locus YDR477W, strain SNF1, hits give low values",0.931
same,normalized growth,"locus YER123W, strain YCK3, hits give low values",0.864
same,normalized growth,"locus YER133W, strain GLC7, hits give low values",0.937
same,normalized growth,"locus YFL009W, strain cdc4, hits give low values",0.979
same,normalized growth,"locus YFL029C, strain CAK1, hits give low values",0.977
same,normalized growth,"locus YFR003C, strain YPI1, hits give low values",0.987
same,normalized growth,"locus YFR019W, strain FAB1, hits give low values",0.908
same,normalized growth,"locus YFR028C, strain CDC14, hits give low values",0.976
same,normalized growth,"locus YGR040W, strain KSS1, hits give low values",0.894
same,normalized growth,"locus YGR052W, strain FMP48, hits give low values",0.951
same,normalized growth,"locus YGR092W, strain DBF2, hits give low values",0.937
same,normalized growth,[9],0.962
same,normalized growth,"locus YHR079C, strain IRE1, hits give low values",0.939
same,normalized growth,"locus YHR082C, strain KSP1, hits give low values",0.964
same,normalized growth,"locus YHR205W, strain SCH9, hits give low values",0.89
same,normalized growth,"locus YIL147C, strain SLN1, hits give low values",0.989
same,normalized growth,"locus YJL095W, strain BCK1, hits give low values",0.942
same,normalized growth,"locus YJL128C, strain PBS2, hits give low values",0.956
same,normalized growth,"locus YJL157C, strain FAR1, hits give low values",0.916
same,normalized growth,"locus YJR016C, strain ILV3, hits give low values",0.988
same,normalized growth,"locus YJR066W, strain TOR1 (second series), hits give low values",0.883
same,normalized growth,"locus YJR066W, strain TOR1, hits give low values",0.984
same,normalized growth,"locus YKL048C, strain ELM1, hits give low values",0.878
same,normalized growth,"locus YKL067W, strain YNK1, hits give low values",0.927
same,normalized growth,"locus YKL101W, strain HSL1, hits give low values",0.894
same,normalized growth,"locus YKL193C, strain SDS22, hits give low values",0.98
same,normalized growth,"locus YKL203C, strain TOR2, hits give low values",0.992
same,normalized growth,"locus YLR113W, strain HOG1, hits give low values",0.798 (active)
same,normalized growth,"locus YLR133W, strain CKI1, hits give low values",0.906
same,normalized growth,"locus YLR403W, strain SFP1, hits give low values",0.901
same,normalized growth,"locus YML070W, strain DAK1, hits give low values",0.89
same,normalized growth,"locus YMR001C, strain CDC5, hits give low values",0.98
same,normalized growth,"locus YMR205C, strain PFK2 (second series), hits give low values",0.936
same,normalized growth,"locus YMR277W, strain FCP1, hits give low values",0.983
same,normalized growth,"locus YNL006W, strain LST8, hits give low values",0.984
same,normalized growth,"locus YNL020C, strain ARK1, hits give low values",0.914
same,normalized growth,"locus YNL161W, strain CBK1, hits give low values",0.979
same,normalized growth,"locus YNL183C, strain NPR1, hits give low values",0.935
same,normalized growth,"locus YNL207W, strain RIO2, hits give low values",0.987
same,normalized growth,"locus YNL222W, strain SSU72, hits give low values",0.988
same,normalized growth,"locus YNL307C, strain MCK1 (second series), hits give low values",0.879
same,normalized growth,"locus YOL078W, strain AVO1, hits give low values",0.978
same,normalized growth,"locus YOL136C, strain PFK27, hits give low values",0.884
same,normalized growth,"locus YOR061W, strain CKA2, hits give low values",0.908
same,normalized growth,"locus YOR119C, strain RIO1, hits give low values",0.972
same,normalized growth,"locus YOR231W, strain MKK1, hits give low values",0.889
same,normalized growth,"locus YOR329C, strain SCD5, hits give low values",0.984
same,normalized growth,"locus YPL031C, strain PHO85, hits give low values",0.936
same,normalized growth,"locus YPL153C, strain RAD53, hits give low values",0.928
same,normalized growth,"locus YPL204W, strain HRR25, hits give low values",0.918
same,normalized growth,"locus YPL209C, strain IPL1, hits give low values",0.979
same,normalized growth,"locus YPL256C, strain CLN2, hits give low values",0.839 (active)
same,normalized growth,"locus YPR025C, strain CCL1, hits give low values",0.98
same,normalized growth,"locus YPR106W, strain ISR1, hits give low values",0.956
same,normalized growth,"locus YPR111W, strain DBF20, hits give low values",0.955
same,normalized growth,"strain NNK1, hits give low values",0.955
same,normalized growth,"strain TSCII, hits give low values",0.986
